Holding throughout (experiment): PBM; 200 nM protein, PBS
Common to all, as to conditions: dsDNA, one strand shown

The target of assay [1] is ALX4 (Homo sapiens, UniProt Q9H161 200-286).
The target of assay [2] is ALX4 (Homo sapiens, UniProt Q9H161 200-286, Q225E).
Assay [3] concerns the target PRRX1 (Homo sapiens, UniProt P54821 80-166, F113S).
For assay [4], the target named is PRRX1 (Homo sapiens, UniProt P54821 80-166).
Assay [5] deals with HOXB6 (Homo sapiens, UniProt P17509 132-218, K202E).
In assay [6] the target is HOXB6 (Homo sapiens, UniProt P17509 132-218).
Assay [7] concerns the target ALX1 (Homo sapiens, UniProt Q15699 118-204, L144V).
The target in assay [8] is PITX2 (Homo sapiens, UniProt Q99697 72-157).
Assay [9] addresses ALX1 (Homo sapiens, UniProt Q15699 118-204, L144R).
For assay [10], the target named is ALX1 (Homo sapiens, UniProt Q15699 118-204).

This passage reports binding signal results from publication PMC11006913.

Sequence of ALX4 (Homo sapiens, UniProt Q9H161 200-286) (Q9H161 200-286): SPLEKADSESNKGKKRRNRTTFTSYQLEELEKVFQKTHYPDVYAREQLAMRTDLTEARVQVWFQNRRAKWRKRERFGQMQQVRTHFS
Sequence of ALX4 (Homo sapiens, UniProt Q9H161 200-286, Q225E) (Q9H161 200-286 Q225E): as the sequence (Q9H161 200-286) above, with Q26E counted along it
Sequence of PRRX1 (Homo sapiens, UniProt P54821 80-166, F113S) (P54821 80-166 F113S): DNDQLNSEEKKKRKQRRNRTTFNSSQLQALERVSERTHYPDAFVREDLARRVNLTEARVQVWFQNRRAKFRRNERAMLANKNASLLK
Sequence of HOXB6 (Homo sapiens, UniProt P17509 132-218) (P17509 132-218): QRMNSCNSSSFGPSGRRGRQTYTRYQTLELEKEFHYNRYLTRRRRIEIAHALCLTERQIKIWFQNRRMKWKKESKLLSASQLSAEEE
Sequence of HOXB6 (Homo sapiens, UniProt P17509 132-218, K202E) (P17509 132-218 K202E): as the sequence (P17509 132-218) above, with K71E counted along it
Sequence of PRRX1 (Homo sapiens, UniProt P54821 80-166) (P54821 80-166): as the sequence (P54821 80-166 F113S) above, with S34F counted along it
Sequence of ALX1 (Homo sapiens, UniProt Q15699 118-204) (Q15699 118-204): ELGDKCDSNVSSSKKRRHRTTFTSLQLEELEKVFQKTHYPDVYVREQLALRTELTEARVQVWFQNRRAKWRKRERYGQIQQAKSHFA
Sequence of ALX1 (Homo sapiens, UniProt Q15699 118-204, L144V) (Q15699 118-204 L144V): as the sequence (Q15699 118-204) above, with L27V counted along it
Sequence of ALX1 (Homo sapiens, UniProt Q15699 118-204, L144R) (Q15699 118-204 L144R): as the sequence (Q15699 118-204) above, with L27R counted along it

For the sequence TATTTTGA, the binding signal in assay [1] was 9.82 upbm affinity estimate (log intensity, higher = more binding, comparable within an allelic series); in assay [2], 9.39 upbm affinity estimate (log intensity, higher = more binding, comparable within an allelic series).

Regarding CGGATGTC, the binding signal in [1] was 8.26 upbm affinity estimate (log intensity, higher = more binding, comparable within an allelic series); in assay [2], 8.17 upbm affinity estimate (log intensity, higher = more binding, comparable within an allelic series).

Consider GAATACAA, for which the binding signal in assay [1] was 9.67 upbm affinity estimate (log intensity, higher = more binding, comparable within an allelic series); in [2] it was 9.34 upbm affinity estimate (log intensity, higher = more binding, comparable within an allelic series).

On to ATATGTAA, for which the binding signal in assay [1] is 10.2 upbm affinity estimate (log intensity, higher = more binding, comparable within an allelic series); in [2], 9.63 upbm affinity estimate (log intensity, higher = more binding, comparable within an allelic series).

With TCCGATAA, the binding signal in assay [1] was 10.1 upbm affinity estimate (log intensity, higher = more binding, comparable within an allelic series); in assay [2] it was 9.41 upbm affinity estimate (log intensity, higher = more binding, comparable within an allelic series).

Turning to CGAGGGCA, the binding signal in assay [1] was 8.31 upbm affinity estimate (log intensity, higher = more binding, comparable within an allelic series); in assay [3], 9.29 upbm affinity estimate (log intensity, higher = more binding, comparable within an allelic series); in assay [2], 8.26 upbm affinity estimate (log intensity, higher = more binding, comparable within an allelic series); in [4], 9.63 upbm affinity estimate (log intensity, higher = more binding, comparable within an allelic series).

As to GAGGACCC, the binding signal in [1] is 7.88 upbm affinity estimate (log intensity, higher = more binding, comparable within an allelic series); in assay [3], 9.19 upbm affinity estimate (log intensity, higher = more binding, comparable within an allelic series); in assay [2], 7.98 upbm affinity estimate (log intensity, higher = more binding, comparable within an allelic series); in assay [4], 9.51 upbm affinity estimate (log intensity, higher = more binding, comparable within an allelic series).

As for CTTCCCGC, the binding signal in [1] was 8.12 upbm affinity estimate (log intensity, higher = more binding, comparable within an allelic series); in [5], 9.12 upbm affinity estimate (log intensity, higher = more binding, comparable within an allelic series); in assay [2], 8.22 upbm affinity estimate (log intensity, higher = more binding, comparable within an allelic series); in assay [6], 9.02 upbm affinity estimate (log intensity, higher = more binding, comparable within an allelic series).

As to CATCAATC, the binding signal in assay [1] is 10.6 upbm affinity estimate (log intensity, higher = more binding, comparable within an allelic series); in assay [5], 9.69 upbm affinity estimate (log intensity, higher = more binding, comparable within an allelic series); in [6] it was 10.5 upbm affinity estimate (log intensity, higher = more binding, comparable within an allelic series).

With CGGCCGAC, the binding signal was 7.76 upbm affinity estimate (log intensity, higher = more binding, comparable within an allelic series) in assay [1] and 8.04 upbm affinity estimate (log intensity, higher = more binding, comparable within an allelic series) in assay [2].

Consider GGGTGACC, for which the binding signal was 8.07 upbm affinity estimate (log intensity, higher = more binding, comparable within an allelic series) in assay [1] and 8.31 upbm affinity estimate (log intensity, higher = more binding, comparable within an allelic series) in [2].

Consider GCAGCTCC, for which the binding signal in assay [1] is 8.25 upbm affinity estimate (log intensity, higher = more binding, comparable within an allelic series); in assay [2], 8.26 upbm affinity estimate (log intensity, higher = more binding, comparable within an allelic series).

In the case of GCATTTGA, the binding signal in assay [1] was 9.56 upbm affinity estimate (log intensity, higher = more binding, comparable within an allelic series); in [2], 9.16 upbm affinity estimate (log intensity, higher = more binding, comparable within an allelic series).

With CCTCAGGC, the binding signal is 8.2 upbm affinity estimate (log intensity, higher = more binding, comparable within an allelic series) in [1] and 8.19 upbm affinity estimate (log intensity, higher = more binding, comparable within an allelic series) in [2].

On to CGATATAA, for which the binding signal in assay [1] is 10.2 upbm affinity estimate (log intensity, higher = more binding, comparable within an allelic series); in assay [2], 9.67 upbm affinity estimate (log intensity, higher = more binding, comparable within an allelic series).

ATAATACA: the binding signal is 11.1 upbm affinity estimate (log intensity, higher = more binding, comparable within an allelic series) in [1] and 10.4 upbm affinity estimate (log intensity, higher = more binding, comparable within an allelic series) in assay [2].

Consider GACCGTCC, for which the binding signal in [1] was 8.08 upbm affinity estimate (log intensity, higher = more binding, comparable within an allelic series); in assay [2] it was 8.15 upbm affinity estimate (log intensity, higher = more binding, comparable within an allelic series); in assay [7] it was 6.23 upbm affinity estimate (log intensity, higher = more binding, comparable within an allelic series); in assay [8], 8.03 upbm affinity estimate (log intensity, higher = more binding, comparable within an allelic series); in assay [9], 6.38 upbm affinity estimate (log intensity, higher = more binding, comparable within an allelic series); in assay [10], 6.51 upbm affinity estimate (log intensity, higher = more binding, comparable within an allelic series).

For CGTAATCA, the binding signal in assay [1] is 11.9 upbm affinity estimate (log intensity, higher = more binding, comparable within an allelic series); in assay [2], 10.6 upbm affinity estimate (log intensity, higher = more binding, comparable within an allelic series).

For AATGGATA, the binding signal in assay [1] was 10.2 upbm affinity estimate (log intensity, higher = more binding, comparable within an allelic series); in [2] it was 9.39 upbm affinity estimate (log intensity, higher = more binding, comparable within an allelic series).

For CCAGGACG, the binding signal in assay [1] was 8.2 upbm affinity estimate (log intensity, higher = more binding, comparable within an allelic series); in assay [2] it was 8.31 upbm affinity estimate (log intensity, higher = more binding, comparable within an allelic series).

As to CTCTAGGA, the binding signal in [1] is 8.21 upbm affinity estimate (log intensity, higher = more binding, comparable within an allelic series); in assay [2] it was 8.12 upbm affinity estimate (log intensity, higher = more binding, comparable within an allelic series).
